Data as given in PubChem BioAssay AID651558 (National Center for Advancing Translational Sciences (NCATS), 2012).
Among all 1,200 compounds or so, about 480 (40%) were called active. Another 29% or so got no clear call; they are omitted. Some of the results follow. Values without a mark were called inactive. Calls come from the whole dose curve; as a rule, active = well fitted inhibition curve with a large enough effect; inconclusive = small, poorly fitted or top-dose-only effect; inactive = no such curve, though single readings can be large or run the other way.
% is set by controls: 0 for no effect and ±100 for the full control effect; potency is the fitted concentration of half-maximal effect.

Test: qHTS Assay to Find Inhibitors of Chronic Active B-Cell Receptor Signaling: Hit Validation in Primary Screen; note: nearly all actives have a fitted effect of over 75% in size
Details: ABC-DLBCL IkB-luc/CBR ratio luminescence, 4 h; series mostly up to 46.1 µM; activity change, negative = inhibition: at the top concentration
Text: Diffuse large B-cell lymphoma (DLBCL) is the most common category of non-Hodgkin lymphoma, with ~20,000 new cases per year in the United States. DLBCL should be regarded as a collection of different neoplasms. Microarray gene expression analysis has defined two principal types of DLBCL, named for their similarity to normal B cell stages or activation states: a germinal center B-cell (GCB) type, and an activated B-cell (ABC) type. In ABC-DLBCL, a constitutive high-level activity of the NF-kappaB family of transcription factors has been observed (1) and NF-kappaB target genes are more highly expressed in ABC primary tumors than in GCB tumors. Functional studies have shown a constitutive high-level activity of the IkappaB (inhibitor of kappa-B) kinase (IKK) complex. […] Further analysis of DLBCL primary tumors for NF-kappaB target gene expression imply that although CARD11 is required for constitutive IKK activity in all ABC-DLBCL lines, mutations in CARD11 may be the root cause of IKK activation only in lines or tumors with such mutations. In other words, CARD11 mutations may explain NF-kappaB activation in only 10% of ABC-DLBCL cases. […] This process has been termed 'chronic active BCR signaling' (CABS). The goal of this screen is to find small-molecule inhibitors of the CABS pathway found in ABC-DLBCL lines using a cell-based assay that measures IkappaBalpa stability, which has already been extensively validated in the OCI-Ly3 line (PubChem AID:445; REF: 4). […] A cell-sensor assay for I-kappa-B-alpha stabilization has been developed. The assay uses green (CBG68) and red (CBR) emitting beetle luciferases [Chroma-GloTM developed by Promega Corp.] where the green luciferase is fused to IkappaBalpha and the red luciferase is present in its native state. Both luciferase genes are stably present in the TMD8 human ABC DLBCL cell line, but their expression is under the control of tetracycline-inducible promoters. Following the addition of doxycycline to induce expression of the luciferases, the green luminescence in control cultures rises only slowly because the CBG fusion partner IkappaBalpha is targeted by IKK activity for rapid degradation. In contrast, green luminescence rises rapidly in the presence of proteasome inhibitors or IKK inhibitors. The rise in red luminescence of CBR is not affected by proteasome or IKK inhibitors, and serves as normalization for cell number and nonspecific effects. Compounds were screened as a concentration-titration series that ranged from 46 uM to 3 nM. NIH Molecular Libraries Probe Production Network [MLPCN] NIH Chemical Genomics Center [NCGC] MLPCN Grant: R03 DA031086 PI Name: Dr. R. Eric Davis
Cells were seeded in 1536-well plates at 5000 cells/4uL in IMDM medium containing 0.5% FBS, w/o phenol red, 1% penicillin/streptomycin. Then, 23 nL of compounds or DMSO were delivered to each well using a pin tool. One uL 20ng/ml doxycycline was then dispensed into white solid 1536-well plates and the plates were incubated at 37C/5% C02 in a cell incubator for 4 hrs. Then 4 uL luminescent substrate mix (in-house prepared: 150 mM Tris-Cl, pH 7.6, 3 mM MgCl2, 1% Triton X-100, 5 mM DTT, 0.2 mM CoA, 0.15 mM ATP, 5 mM D-luciferin, final concentrations) was added to each well. The plate was incubated at r.t. for 10-15 min. The plates were measured on a ViewLux plate reader for green luminescence (540/20 nm filter) and red luminescence (618/8 nm filter). The green and red luminescent signals were corrected for red and green luminescence filter overlap using previously determined filter calibration constants (determined using the procedure outlined in the Promega Technical Manual; REF 4). The %Activity was determined from the ratio of corrected green/red luminescent values. MG132 were used as control. Green luminescent and ratio %Activity was determined by normalizing to the difference in signal between basal cells (0% Activity) and cells incubated with 10 uM of the proteasome inhibitor MG-132 (100% Activity). […]
In the case of `O=C(Oc1ccc2ccc(OC(=O)N3CCOCC3)cc2c1)N1CCOCC1`, the “activity change, negative = inhibition” value is reported as -7.41%.
For `Cc1ccc(/C=N/NC(=O)c2n[nH]c3c2CCCC3)cc1`, the Potency was 0.206 µM (active).
With `COc1cccc(C2NC(=S)NC(C)=C2C(=O)c2ccccc2)c1OC` (stereo not given) the Potency was 16.4 µM (active).
For `COc1ccc(CCNCC(O)COc2cccc(Br)c2)cc1` (stereo not given), the “activity change, negative = inhibition” value was 57.3%.
For `C=CCn1c(O)c(N=NC(=S)Nc2ccccc2F)c2cc(S(=O)(=O)N3CCOCC3)ccc21`, the “activity change, negative = inhibition” value was 27.2%.
For `CC1CC(C)CN(S(=O)(=O)c2ccc(NC(=O)c3ccc(=O)[nH]c3)cc2)C1` (stereo not given), the Potency was 9.2 µM (active).
In the case of `CCOc1ccc(CCNC(=O)c2cc(=O)[nH]c3ccc(S(=O)(=O)N4CCCCC4C)cc23)cc1OCC` (stereo not given), the “activity change, negative = inhibition” value is reported as 13.6%.
With `CCOC(=O)CSC1=C(C#N)C(c2ccc(C)s2)CC(=O)N1` (stereo not given) the Potency was 16.4 µM (active).
For `COc1ccccc1-n1cnc2cc(NCc3cccs3)ccc21`, the Potency was 16.4 µM (active).
With `CC1CCCN(c2ccc([N+](=O)[O-])cc2C(=O)c2ccccc2)C1` (stereo not given) the Potency was 3.26 µM (active).
For `C=CCNC(=S)N/N=C/c1ccc(C)s1`, the “activity change, negative = inhibition” value was -9.11%.
In the case of `COc1cc(-c2noc(C)c2C#Cc2ccc(N)cc2)cc(OC)c1OC`, the Potency is reported as 2.91 µM (active).
With `COc1cccc(N2CCN(C(=O)c3ccc(CS(=O)c4ccc(Cl)cc4)o3)CC2)c1` (stereo not given) the Potency was 23.1 µM (active).
In the case of `Cc1nn(CCC(=O)NNC(=S)Nc2ccccc2)c(C)c1Br`, the “activity change, negative = inhibition” value is reported as -4.17%.
With `CNC(=O)[C@H]1O[C@@H](n2cnc3c(NCc4cccc(I)c4)ncnc32)[C@H](O)[C@@H]1O` the Potency was 1.64 µM (active).
In the case of `C=CCn1c(O)c(N=NC(=S)Nc2ccccc2C)c2cc(S(=O)(=O)N3CCOCC3)ccc21`, the “activity change, negative = inhibition” value is reported as -8.84%.
For `O=C(CN1CCC(NC(=O)Nc2ccc(F)cc2)CC1)Nc1ccccc1[N+](=O)[O-]`, the “activity change, negative = inhibition” value was -17.7%.
In the case of `COC(=O)Nc1nc(-c2ccccc2)c(C(=O)c2ccc(Cl)cc2)s1`, the Potency is reported as 3.66 µM (active).
With `CSc1nc(N(C)NC(=O)c2cccc(C)c2)c2ccccc2n1` the Potency was 1.3 µM (active).
In the case of `CCN(CC)c1ccc(-c2nn3c(-c4ccccc4OC)nnc3s2)cc1`, the Potency is reported as 1.46 µM (active).
For `CC(C)(C)NC(=S)N/N=C/c1cccnc1`, the “activity change, negative = inhibition” value was -5.02%.
In the case of `COc1ccc(NC(=S)N=Nc2c(O)[nH]c3ccccc23)cc1`, the “activity change, negative = inhibition” value is reported as -16.6%.
With `Cc1ccc(CCC(=O)Nc2ncc(Cc3cc(Cl)ccc3Cl)s2)o1` the Potency was 1.3 µM (active).
In the case of `COc1c(Cl)cc(C(=O)NN)cc1Cl`, the “activity change, negative = inhibition” value is reported as -0.709%.
In the case of `O=Cc1cc2ccccc2nc1SCc1ccc(Cl)c(Cl)c1`, the “activity change, negative = inhibition” value is reported as -22.9%.
In the case of `COc1ccccc1C(=O)Nc1ccccc1SC(=O)c1ccccc1OC`, the Potency is reported as 7.31 µM (active).
For `O=C(COc1ccccc1-c1ccccc1)N/N=C/c1ccc2ccccc2c1`, the Potency was 0.651 µM (active).
With `COc1cc(OC)cc(C(=O)N[C@H](C(=O)Nc2nc3ccccc3[nH]2)C(C)C)c1` the Potency was 1.84 µM (active).
For `Cc1ccc2[nH]c(-c3cccc(F)c3)cc(=O)c2c1`, the Potency was 4.11 µM (active).
In the case of `CCC1=Nc2cc(C(=O)NCCCOC(C)C)ccc2Sc2ccc(C)cc21`, the Potency is reported as 2.59 µM (active).
With `C/C(=N\NC(=S)NCCc1ccccc1)c1cccc(Br)c1` the “activity change, negative = inhibition” value was 4.84%.
In the case of `NC(=S)N=Nc1c(O)n(CCCl)c2ccccc12`, the “activity change, negative = inhibition” value is reported as -8.32%.
In the case of `CCc1cc2c(=O)[nH]c(-c3ccccn3)nc2s1`, the Potency is reported as 14.6 µM (active).
In the case of `O=C(N/N=C/c1ccc([N+](=O)[O-])o1)c1cc(-c2ccc(-c3ccccc3)cc2)nc2ccccc12`, the Potency is reported as 4.61 µM (active).
With `N#CC(C(=S)Nc1ccccc1)c1nc2ccccc2[nH]1` (stereo not given) the “activity change, negative = inhibition” value was 21.6%.
With `CCN(CC(=O)Nc1ccccc1SC)Cc1nc2ccccc2c(=O)[nH]1` the “activity change, negative = inhibition” value was -6.31%.
In the case of `C[C@H]1C[C@@H]2[C@H]([C@@H](O)C[C@@]3(C)[C@H]2CC[C@]3(O)C(=O)CO)[C@@]2(C)C=CC(=O)C=C12`, the “activity change, negative = inhibition” value is reported as 47.4%.
For `COc1cc(C(=O)NNC(=O)C2CC=CCC2C(=O)O)cc(OC)c1OC` (stereo not given), the “activity change, negative = inhibition” value was -8.53%.
For `COc1ccc(/C(C)=N/Nc2nc3ccccc3nc2C)cc1OC`, the “activity change, negative = inhibition” value was -8.71%.
For `COc1ccc(NC(=S)N/N=C/c2ccc(F)cc2)cc1OC`, the “activity change, negative = inhibition” value was -3.66%.
With `Cc1cc(C)c2cc(C=O)c(Cl)nc2c1` the Potency was 3.66 µM (active).
With `COc1ccc(S(N)(=O)=O)cc1C(=O)OCCCOC(=O)c1cc(S(N)(=O)=O)ccc1OC` the “activity change, negative = inhibition” value was -13.5%.
For `COc1ccc(-c2nn(-c3ccccc3)cc2/C=N/NC(N)=S)cc1OC`, the Potency was 20.6 µM (active).
In the case of `CCCC1=Nc2cc(C(=O)NCCCOCC)ccc2Sc2ccccc21`, the Potency is reported as 1.03 µM (active).
With `CN1c2ccccc2Sc2cc(N)ccc21` the “activity change, negative = inhibition” value was -18%.
With `Cc1ccc(S(=O)(=O)Nc2cccc(-c3ccc4nncn4n3)c2)cc1` the Potency was 16.4 µM (active).
In the case of `COc1cc2c(cc1OC)C(/C(C#N)=N\O)=NC(C)(C)C2`, the “activity change, negative = inhibition” value is reported as 43.9%.
With `CCC1=Nc2cc(C(=O)NCc3ccccc3Cl)ccc2Sc2ccc(C)cc21` the Potency was 4.61 µM (active).
In the case of `CCOc1ccc(S(=O)(=O)N2c3ccccc3CC2C)cc1` (stereo not given), the Potency is reported as 14.6 µM (active).
In the case of `N#Cc1c(NC(=O)/C=C/c2ccco2)sc2c1CCCC2`, the Potency is reported as 1.3 µM (active).
